This note sets out measurements from the supplement of paper PMC12819154, “High-throughput peptide-centric local stability assay extends protein–ligand identification to membrane proteins, tissues and bacteria” (Nature Structural & Molecular Biology, 2025).

Compound in this assay: Nc1ncnc2c1ncn2[C@@H]1O[C@H](COP(=O)(O)OP(=O)(O)OP(=O)(O)O)[C@@H](O)[C@H]1O [adenosine 5'-triphosphate]
The assay is described as follows: log2 fold change of tryptic peptide abundance, ligand vs vehicle (limited proteolysis) (log2 ratio); higher = more trypsin-susceptible (destabilized). Particulars: ligand concentration: 5 mM; sample: E. coli desalted lysate; replicate design: treated before aliquoting. As to the method: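 HT-PELSA: desalted E. coli K-12 BW25113 lysate (with 12 mM MgCl2) incubated with 5 mM ATP (pH 7) or water for 30 min at 25 C, then a 4 min trypsin pulse at 22 C. Peptides were quantified by DIA-MS (4 replicates). Value is the peptide log2 fold change (treated/control); negative = stabilized. Scale: negative = ligand-stabilized region.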
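Also: lysate desalted by size exclusion to strip endogenous ATP, peptide intensities built from DIA-NN precursor signals, and peptides missing any value discarded before comparison.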

UniProt P0A959, sequence (P0A959 whole entry): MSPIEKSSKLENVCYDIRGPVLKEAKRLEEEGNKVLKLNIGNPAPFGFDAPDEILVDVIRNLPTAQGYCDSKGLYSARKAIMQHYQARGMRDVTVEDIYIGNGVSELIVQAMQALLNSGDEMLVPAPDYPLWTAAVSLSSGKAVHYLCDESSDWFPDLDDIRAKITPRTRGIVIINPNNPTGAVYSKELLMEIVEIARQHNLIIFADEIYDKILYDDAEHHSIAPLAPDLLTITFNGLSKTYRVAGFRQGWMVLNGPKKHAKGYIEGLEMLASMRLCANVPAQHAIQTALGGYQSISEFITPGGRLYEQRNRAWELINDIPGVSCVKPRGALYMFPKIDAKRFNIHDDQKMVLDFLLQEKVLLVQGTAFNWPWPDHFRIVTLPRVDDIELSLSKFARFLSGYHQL
UniProt P24192, sequence (P24192 whole entry): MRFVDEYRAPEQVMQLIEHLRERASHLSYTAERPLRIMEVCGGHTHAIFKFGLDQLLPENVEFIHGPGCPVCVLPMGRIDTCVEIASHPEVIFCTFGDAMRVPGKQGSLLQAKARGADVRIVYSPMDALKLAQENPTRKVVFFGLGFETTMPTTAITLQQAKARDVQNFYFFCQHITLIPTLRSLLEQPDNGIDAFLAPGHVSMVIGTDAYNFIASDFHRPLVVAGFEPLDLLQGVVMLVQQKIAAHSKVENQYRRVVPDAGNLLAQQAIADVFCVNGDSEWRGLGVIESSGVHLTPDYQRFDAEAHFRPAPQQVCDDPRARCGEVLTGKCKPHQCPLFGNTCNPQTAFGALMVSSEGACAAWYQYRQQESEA
UniProt P04425, sequence (P04425 whole entry): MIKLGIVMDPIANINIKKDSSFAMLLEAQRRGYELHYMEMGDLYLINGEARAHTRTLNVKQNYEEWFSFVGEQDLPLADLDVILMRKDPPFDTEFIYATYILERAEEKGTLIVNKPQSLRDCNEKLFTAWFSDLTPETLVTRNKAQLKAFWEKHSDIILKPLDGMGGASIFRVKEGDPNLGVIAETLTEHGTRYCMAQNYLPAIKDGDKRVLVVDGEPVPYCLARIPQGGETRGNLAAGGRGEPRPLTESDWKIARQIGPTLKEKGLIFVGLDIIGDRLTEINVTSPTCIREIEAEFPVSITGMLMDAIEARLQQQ
UniProt P38051, sequence (P38051 whole entry): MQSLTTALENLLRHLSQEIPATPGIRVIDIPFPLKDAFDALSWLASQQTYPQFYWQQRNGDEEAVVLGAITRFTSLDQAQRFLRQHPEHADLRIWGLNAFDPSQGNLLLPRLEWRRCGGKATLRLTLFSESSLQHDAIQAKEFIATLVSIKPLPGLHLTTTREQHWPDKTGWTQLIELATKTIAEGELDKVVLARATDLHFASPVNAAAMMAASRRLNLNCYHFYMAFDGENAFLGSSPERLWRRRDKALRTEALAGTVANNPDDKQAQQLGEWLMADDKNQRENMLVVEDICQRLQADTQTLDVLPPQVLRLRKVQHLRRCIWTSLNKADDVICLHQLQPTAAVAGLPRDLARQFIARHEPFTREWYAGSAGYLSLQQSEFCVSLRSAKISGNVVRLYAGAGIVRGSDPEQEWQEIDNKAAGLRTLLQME
UniProt P61517, sequence (P61517 whole entry): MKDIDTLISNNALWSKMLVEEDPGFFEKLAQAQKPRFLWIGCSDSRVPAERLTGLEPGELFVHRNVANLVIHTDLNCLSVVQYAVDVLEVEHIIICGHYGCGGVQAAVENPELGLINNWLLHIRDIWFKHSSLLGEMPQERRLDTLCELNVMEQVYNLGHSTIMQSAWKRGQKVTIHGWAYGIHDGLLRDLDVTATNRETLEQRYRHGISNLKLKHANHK
UniProt P30011, sequence (P30011 whole entry): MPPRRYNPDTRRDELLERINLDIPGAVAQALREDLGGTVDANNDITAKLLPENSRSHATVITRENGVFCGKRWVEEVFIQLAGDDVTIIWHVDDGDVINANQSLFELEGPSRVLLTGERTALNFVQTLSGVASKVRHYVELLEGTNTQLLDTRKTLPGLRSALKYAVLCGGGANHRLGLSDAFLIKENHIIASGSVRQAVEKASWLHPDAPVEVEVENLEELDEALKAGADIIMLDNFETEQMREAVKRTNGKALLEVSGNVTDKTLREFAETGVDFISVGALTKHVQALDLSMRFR
UniProt P37024, sequence (P37024 whole entry): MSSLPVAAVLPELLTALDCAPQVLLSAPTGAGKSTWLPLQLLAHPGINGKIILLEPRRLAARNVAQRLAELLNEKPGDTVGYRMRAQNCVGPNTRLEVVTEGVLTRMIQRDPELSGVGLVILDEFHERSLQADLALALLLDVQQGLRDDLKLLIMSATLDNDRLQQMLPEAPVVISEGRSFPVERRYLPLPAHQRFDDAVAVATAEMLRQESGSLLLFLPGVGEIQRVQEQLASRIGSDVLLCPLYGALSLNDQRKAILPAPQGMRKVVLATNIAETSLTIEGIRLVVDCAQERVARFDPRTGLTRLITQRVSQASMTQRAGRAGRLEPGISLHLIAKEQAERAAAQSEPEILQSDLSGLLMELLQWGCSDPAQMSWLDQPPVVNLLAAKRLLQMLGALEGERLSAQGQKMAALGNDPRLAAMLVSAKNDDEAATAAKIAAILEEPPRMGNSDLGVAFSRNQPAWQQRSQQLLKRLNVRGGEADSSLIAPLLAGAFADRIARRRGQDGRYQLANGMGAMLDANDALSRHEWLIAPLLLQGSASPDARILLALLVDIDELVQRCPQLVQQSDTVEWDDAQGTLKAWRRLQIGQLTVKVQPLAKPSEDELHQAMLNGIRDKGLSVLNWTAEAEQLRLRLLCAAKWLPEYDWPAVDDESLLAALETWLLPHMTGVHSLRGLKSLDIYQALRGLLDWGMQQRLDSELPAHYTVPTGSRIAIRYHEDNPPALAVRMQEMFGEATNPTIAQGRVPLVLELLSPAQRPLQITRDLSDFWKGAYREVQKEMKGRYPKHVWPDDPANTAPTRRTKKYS
UniProt P42593, sequence (P42593 whole entry): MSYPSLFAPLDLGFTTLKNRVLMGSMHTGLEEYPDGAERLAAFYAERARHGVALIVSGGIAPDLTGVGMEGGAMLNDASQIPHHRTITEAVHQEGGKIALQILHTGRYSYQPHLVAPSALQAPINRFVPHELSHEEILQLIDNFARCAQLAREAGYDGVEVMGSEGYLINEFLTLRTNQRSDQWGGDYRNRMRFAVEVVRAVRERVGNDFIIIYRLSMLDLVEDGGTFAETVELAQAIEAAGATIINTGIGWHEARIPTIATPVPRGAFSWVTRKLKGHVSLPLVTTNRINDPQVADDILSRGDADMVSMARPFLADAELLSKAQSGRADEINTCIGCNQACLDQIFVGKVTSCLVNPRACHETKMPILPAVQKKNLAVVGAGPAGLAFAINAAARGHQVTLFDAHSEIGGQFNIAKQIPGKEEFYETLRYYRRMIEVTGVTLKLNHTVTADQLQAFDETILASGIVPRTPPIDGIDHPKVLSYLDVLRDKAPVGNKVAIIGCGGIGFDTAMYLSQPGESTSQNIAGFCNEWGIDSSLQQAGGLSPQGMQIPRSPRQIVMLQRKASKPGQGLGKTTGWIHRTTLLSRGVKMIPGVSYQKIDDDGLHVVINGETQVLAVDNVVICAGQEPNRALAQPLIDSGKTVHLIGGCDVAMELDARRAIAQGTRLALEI
UniProt P11553, sequence (P11553 whole entry): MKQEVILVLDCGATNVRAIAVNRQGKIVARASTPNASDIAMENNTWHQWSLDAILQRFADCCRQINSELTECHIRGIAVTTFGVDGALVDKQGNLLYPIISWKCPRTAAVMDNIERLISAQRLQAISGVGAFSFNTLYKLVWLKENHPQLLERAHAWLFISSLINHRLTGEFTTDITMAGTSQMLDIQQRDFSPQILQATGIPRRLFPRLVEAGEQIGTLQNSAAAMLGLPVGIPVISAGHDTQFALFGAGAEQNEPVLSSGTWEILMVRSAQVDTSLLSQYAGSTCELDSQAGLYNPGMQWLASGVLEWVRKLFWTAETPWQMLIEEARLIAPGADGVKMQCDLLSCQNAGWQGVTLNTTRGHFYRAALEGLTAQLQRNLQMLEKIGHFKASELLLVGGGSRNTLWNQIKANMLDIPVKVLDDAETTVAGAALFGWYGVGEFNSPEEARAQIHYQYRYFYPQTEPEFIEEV
UniProt P77795, sequence (P77795 whole entry): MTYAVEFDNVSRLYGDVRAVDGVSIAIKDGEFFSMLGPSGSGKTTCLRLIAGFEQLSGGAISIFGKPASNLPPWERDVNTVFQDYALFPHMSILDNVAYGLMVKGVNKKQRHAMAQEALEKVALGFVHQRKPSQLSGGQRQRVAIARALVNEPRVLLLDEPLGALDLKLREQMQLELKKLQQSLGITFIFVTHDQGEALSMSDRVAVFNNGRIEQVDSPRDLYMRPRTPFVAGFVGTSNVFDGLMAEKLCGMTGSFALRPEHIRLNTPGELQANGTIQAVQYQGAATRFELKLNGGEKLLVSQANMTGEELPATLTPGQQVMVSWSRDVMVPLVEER
UniProt Q46919, sequence (Q46919 whole entry): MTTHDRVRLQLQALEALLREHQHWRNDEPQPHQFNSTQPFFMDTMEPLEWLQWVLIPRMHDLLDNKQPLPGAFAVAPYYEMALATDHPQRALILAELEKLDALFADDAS
UniProt P34209, sequence (P34209 whole entry): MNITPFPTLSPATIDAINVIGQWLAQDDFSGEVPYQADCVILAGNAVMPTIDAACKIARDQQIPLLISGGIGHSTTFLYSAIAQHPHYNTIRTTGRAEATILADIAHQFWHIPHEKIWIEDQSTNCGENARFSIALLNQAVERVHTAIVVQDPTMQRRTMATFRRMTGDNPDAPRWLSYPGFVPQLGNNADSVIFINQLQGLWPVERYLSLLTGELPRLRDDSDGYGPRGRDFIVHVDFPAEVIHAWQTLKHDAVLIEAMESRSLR
UniProt P0AFU8, sequence (P0AFU8 whole entry): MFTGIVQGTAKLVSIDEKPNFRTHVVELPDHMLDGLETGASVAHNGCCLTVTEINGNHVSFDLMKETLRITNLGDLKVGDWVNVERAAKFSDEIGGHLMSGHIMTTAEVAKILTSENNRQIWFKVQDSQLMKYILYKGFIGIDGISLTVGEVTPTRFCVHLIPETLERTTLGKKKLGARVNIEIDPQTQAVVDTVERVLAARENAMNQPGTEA

As for “UniProt P42593 (peptide sequence: MIEVTGVTLK, peptide start residue: 435)”, the log2 fold change was -1.15. Consider “UniProt Q46855 (peptide sequence: VGYESASQFSR, peptide start residue: 285)”, for which the log2 fold change came out at 0.235. “UniProt P69829 (peptide sequence: EKMGSTGIGNGIAIPHGKLEEDTLR, peptide start residue: 58)”: the log2 fold change amounted to 0.37. “UniProt P00934 (peptide sequence: LYNLKDHNEQVSFAQAVTQGLGK, peptide start residue: 3)”: the log2 fold change is -1.05. As to “UniProt P25524 (peptide sequence: EYGVESLHK, peptide start residue: 192)”, the log2 fold change was -0.706. For “UniProt P77610 (peptide sequence: WLNAHEEGYHK, peptide start residue: 18)”, the log2 fold change was -0.358.

With “UniProt P75968 (peptide sequence: HLIIKPLSR, peptide start residue: 102)”, the log2 fold change is -1.04. In the case of “UniProt P06989 (peptide sequence: KSADPETSYTAK, peptide start residue: 126)”, the log2 fold change was -0.912. As to “UniProt P77795 (peptide sequence: IEQVDSPR, peptide start residue: 213)”, the log2 fold change was -0.95. The result for “UniProt P32703 (peptide sequence: AATAEVAIVAIQK, peptide start residue: 440)” reads 1.52; that for “UniProt P21866 (peptide sequence: RHSATTAPDPLVK, peptide start residue: 118)”, 1.65; that for “UniProt P21693 (peptide sequence: ELADQVAGELRR, peptide start residue: 82)”, -1.53. For the target “UniProt P39829 (peptide sequence: SANPSPGNKK, peptide start residue: 364)”, the log2 fold change was -0.412. In the case of “UniProt P42589 (peptide sequence: TVVVLCNLQK, peptide start residue: 62)”, the log2 fold change is -0.415. The result for “UniProt P10907 (peptide sequence: ILELDGLLK, peptide start residue: 121)” reads -0.369. In the case of “UniProt P34209 (peptide sequence: MTGDNPDAPR, peptide start residue: 166)”, the log2 fold change is -0.261. Consider “UniProt P08660 (peptide sequence: RNQTLLTLHSLNMLHSR, peptide start residue: 306)”, for which the log2 fold change was -0.461. The result for “UniProt Q46915 (peptide sequence: AMNSEAVVR, peptide start residue: 181)” reads -0.607; that for “UniProt P24192 (peptide sequence: PAPQQVCDDPR, peptide start residue: 310)”, -0.597; that for “UniProt P18776 (peptide sequence: PICVESCPLR, peptide start residue: 139)”, -1.14.

In the case of “UniProt P61517 (peptide sequence: DLDVTATNR, peptide start residue: 190)”, the log2 fold change worked out at 0.547. For “UniProt P77300 (peptide sequence: STLHSLLK, peptide start residue: 38)”, the log2 fold change is -0.881. Regarding “UniProt P43329 (peptide sequence: IAEELKTEPGGCIGYK, peptide start residue: 142)”, the log2 fold change is -2.41. Turning to “UniProt P0A959 (peptide sequence: QGWMVLNGPKKHAK, peptide start residue: 249)”, the log2 fold change is 1.18.

Consider “UniProt P38051 (peptide sequence: QAQQLGEWLMADDKNQR, peptide start residue: 267)”, for which the log2 fold change is -0.448. Then “UniProt P11553 (peptide sequence: AQIHYQYR, peptide start residue: 451)”, with 0.93; and “UniProt P30011 (peptide sequence: VRHYVELLEGTNTQLLDTR, peptide start residue: 135)”, with 0.868. With “UniProt P14081 (peptide sequence: EHLLQLPER, peptide start residue: 159)”, the log2 fold change was -1.29. For the target “UniProt P25437 (peptide sequence: SQLPGMVEDAMK, peptide start residue: 321)”, the log2 fold change is -0.846.

As to “UniProt P18775 (peptide sequence: IAHAVDSAIPTK, peptide start residue: 42)”, the log2 fold change was -0.536. The result for “UniProt P0AFZ1 (peptide sequence: NELEDLLEK, peptide start residue: 6)” reads 0.67; that for “UniProt P13000 (peptide sequence: TAGYKPVASGSEK, peptide start residue: 34)”, -1.41; that for “UniProt P37760 (peptide sequence: ALQEYCAK, peptide start residue: 138)”, -1.03. Regarding “UniProt P39325 (peptide sequence: STLYLPDTAKEELEK, peptide start residue: 298)”, the log2 fold change is -1.01. Then “UniProt P37342 (peptide sequence: SESLDDFFTR, peptide start residue: 261)”, with 0.46; and “UniProt P39364 (peptide sequence: IIGQLMSDIR, peptide start residue: 82)”, with -0.915.

As for “UniProt P0A9U1 (peptide sequence: LIASGTPDDLK, peptide start residue: 537)”, the log2 fold change was -0.834.

As to “UniProt P20083 (peptide sequence: VQDLQVVGTCGKR, peptide start residue: 147)”, the log2 fold change is -1.89.

In the case of “UniProt P0ACX3 (peptide sequence: NLGVEEVVAK, peptide start residue: 75)”, the log2 fold change is 0.583. Then “UniProt P07014 (peptide sequence: IVIRPLPGLPVIR, peptide start residue: 89)”, with 0.248; and “UniProt P37634 (peptide sequence: HSFHAGNHADVLK, peptide start residue: 6)”, with -1.17. Then “UniProt Q46919 (peptide sequence: MHDLLDNK, peptide start residue: 59)”, with 0.557; and “UniProt P0CB39 (peptide sequence: QYYMNQQR, peptide start residue: 350)”, with -0.737. On to “UniProt P37024 (peptide sequence: LVVDCAQER, peptide start residue: 286)”, for which the log2 fold change was -0.502. For “UniProt P0AAT4 (peptide sequence: AHLLKPYLTSR, peptide start residue: 288)”, the log2 fold change was 0.38. Consider “UniProt P33643 (peptide sequence: IKEWILDQR, peptide start residue: 36)”, for which the log2 fold change is -0.691. Take “UniProt P68398 (peptide sequence: EVPVGAVLVHNNR, peptide start residue: 27)”: the log2 fold change worked out at 0.483. For “UniProt P39177 (peptide sequence: FEEHLQHEAQER, peptide start residue: 58)”, the log2 fold change is -2.59. On to “UniProt Q06065 (peptide sequence: FSSENQR, peptide start residue: 334)”, for which the log2 fold change is -2.8. For the target “UniProt P76562 (peptide sequence: EHYRLRR, peptide start residue: 544)”, the log2 fold change came out at 0.855. Consider “UniProt P75682 (peptide sequence: AWRDGDVAK, peptide start residue: 229)”, for which the log2 fold change was -1.32. As for “UniProt P52129 (peptide sequence: LQIQGRPLSCYR, peptide start residue: 161)”, the log2 fold change turned out to be 0.646. With “UniProt P27298 (peptide sequence: DGDHYATLNTAQK, peptide start residue: 115)”, the log2 fold change is 1.13. As for “UniProt P04425 (peptide sequence: GTLIVNKPQSLR, peptide start residue: 109)”, the log2 fold change is -1.9. As to “UniProt P32125 (peptide sequence: AGAAQTIVASQQR, peptide start residue: 63)”, the log2 fold change was -0.686. Then “UniProt P76134 (peptide sequence: TMNSVQLTAQK, peptide start residue: 298)”, with -0.467; and “UniProt P0AFU8 (peptide sequence: FSDEIGGHLMSGHIMTTAEVAK, peptide start residue: 90)”, with 0.559; and “UniProt P03835 (peptide sequence: DLASMGQLVK, peptide start residue: 402)”, with -1.3. As for “UniProt P39274 (peptide sequence: FYINDKQGK, peptide start residue: 10)”, the log2 fold change turned out to be 0.423. Then “UniProt P09152 (peptide sequence: GHEFMLK, peptide start residue: 724)”, with 0.491; and “UniProt Q46802 (peptide sequence: GAFTGASANGK, peptide start residue: 347)”, with -0.841; and “UniProt P77395 (peptide sequence: RQLYALLY, peptide start residue: 277)”, with 0.6. In the case of “UniProt P75829 (peptide sequence: EIAEIASK, peptide start residue: 298)”, the log2 fold change is -0.281. Take “UniProt P39208 (peptide sequence: RAGHFMPVALLK, peptide start residue: 119)”: the log2 fold change was -1.52. On to “UniProt P06149 (peptide sequence: VRDIEADTPAR, peptide start residue: 232)”, for which the log2 fold change is -1.35. Then “UniProt P75957 (peptide sequence: KKPAEINSR, peptide start residue: 117)”, with -1.5; and “UniProt P75745 (peptide sequence: QLLWGNR, peptide start residue: 167)”, with -0.312; and “UniProt P0A9M8 (peptide sequence: LSVFKPIAQPRTGGDAPDQTTTIVR, peptide start residue: 34)”, with 2.79.
